Myeloid diff MLP = induction of myeloid progenitor differentiation, primary screen, cell-based, flow cytometry, MLPCN library; ER-HoxA9 myeloid progenitors, lysozyme-GFP differentiation; calls only at 10 µM; 1% of 360,000 active;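 active means normalized GFP-positive differentiation at or above the plate's own cutoff, the solvent-only control mean plus 3 SD; inconclusive means no clear call, values can overlap the other calls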;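 further: cells exposed to compound for four days before flow analysis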
FAS-TE inh = FAS thioesterase domain inhibitors, primary screen, biochemical, fluorescence intensity, uHTS. Fatty acid synthase (Homo sapiens), P49327. recombinant FAS-TE, OMFH fluorogenic substrate, fluorescence endpoint. inhibition, % at 15 µM. 0.67% of 360,000 active. AID 602261, 2012;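 active means compounds whose normalised, plate-corrected inhibition of enzyme fluorescence in the single-dose primary screen is 50% or more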;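 further: 0% = DMSO with enzyme and 100% = substrate without enzyme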
CRFBP-R2 block = antagonists of CRF-BP/CRF-R2 complex, primary screen, cell-based, HEK293, calcium dye fluorescence, uHTS | CRF-induced calcium fluorescence | inhibition, % at 11.8 µM | 0.59% of 350,000 active | AID 588475, 2011;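 active means inhibition of the ligand-induced calcium signal above about 50% at the single tested concentration, limit read from the data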
NadD inh = inhibitors of S. aureus NadD, primary screen, biochemical, colorimetric, uHTS | Nicotinate-nucleotide adenylyltransferase NadD (Staphylococcus aureus N315) | purified NadD enzyme, colorimetric absorbance read-out | inhibition, % at 20 µM | 0.78% of 360,000 active | AID 602399, 2012; in the data active means inhibition above about 26%
CendR NRP1 mod = modulators of CendR peptide binding to NRP-1, primary screen, biochemical, fluorescence polarization, uHTS. inhibition, % at 25 µM. FAM-RPARPAR peptide binding to NRP-1. Neuropilin-1 (Homo sapiens), O14786. 0.85% of 360,000 active. AID 602438, 2012;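 active means inhibition or corrected inhibition above about 18%, plus a signal ratio from 0.5 to 1.5, limit read from the data, passing the limit was not always enough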
Target sequence (O14786 whole entry, looked up): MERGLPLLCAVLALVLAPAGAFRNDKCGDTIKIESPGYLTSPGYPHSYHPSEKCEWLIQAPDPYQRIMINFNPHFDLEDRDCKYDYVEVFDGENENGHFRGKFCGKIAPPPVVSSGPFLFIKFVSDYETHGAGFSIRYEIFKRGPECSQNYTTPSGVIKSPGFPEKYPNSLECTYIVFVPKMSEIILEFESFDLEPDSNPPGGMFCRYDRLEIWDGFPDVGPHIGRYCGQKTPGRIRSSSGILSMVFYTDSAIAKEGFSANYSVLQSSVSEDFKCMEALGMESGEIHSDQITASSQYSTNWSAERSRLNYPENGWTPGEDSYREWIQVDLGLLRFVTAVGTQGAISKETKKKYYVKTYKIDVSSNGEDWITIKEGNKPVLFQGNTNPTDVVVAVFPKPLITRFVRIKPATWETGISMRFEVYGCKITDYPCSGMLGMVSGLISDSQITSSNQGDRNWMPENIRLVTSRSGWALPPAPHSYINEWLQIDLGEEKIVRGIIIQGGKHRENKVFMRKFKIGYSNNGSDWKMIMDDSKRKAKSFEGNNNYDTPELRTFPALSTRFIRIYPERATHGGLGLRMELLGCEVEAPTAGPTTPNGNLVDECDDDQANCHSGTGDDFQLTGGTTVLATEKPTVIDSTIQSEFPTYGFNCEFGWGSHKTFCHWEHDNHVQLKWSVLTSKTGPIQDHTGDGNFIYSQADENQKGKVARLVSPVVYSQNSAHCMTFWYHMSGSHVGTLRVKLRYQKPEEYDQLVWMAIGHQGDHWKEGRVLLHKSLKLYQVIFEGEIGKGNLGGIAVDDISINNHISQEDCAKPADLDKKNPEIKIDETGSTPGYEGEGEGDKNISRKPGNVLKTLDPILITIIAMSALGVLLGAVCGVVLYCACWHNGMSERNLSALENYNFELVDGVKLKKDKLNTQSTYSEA
The depositor's hits bear a star; i = inactive; ? = inconclusive; . = no result given; + = active, no number. Rows were chosen to be rich in hits. Some 3.6% of all compounds tested hit in one or more screens of this group.

SMILES | Myeloid diff MLP | FAS-TE inh | CRFBP-R2 block | NadD inh | CendR NRP1 mod
Cc1c(C)n(C(=O)CN2CCN(c3ccccc3)CC2)c2ccccc12 | i | 18 | 0 | 9 | 10
COC(=O)c1c(NC(=O)c2ccccc2N(C)S(=O)(=O)c2ccccc2)sc2c1CCCC2 | + | 42 | 4 | 11 | 5
O=C(Nc1ccc(Cl)cc1)N1CCSC1=NCc1ccccc1 | i | -4 | 13 | -4 | 9
Cn1cnc([N+](=O)[O-])c1S(=O)(=O)Oc1ccc(Cl)cc1 | ? | 52* | 34 | -8 | 8
Cc1ccc(-n2nnnc2SCC(=O)NC2CC2)cc1C | i | 1 | 1 | -3 | 18
COc1ccc(C(C)=O)cc1COC(=O)CCNS(=O)(=O)c1ccc(C(C)=O)cc1 | i | -2 | -7 | -1 | 44*
O=C(COC(=O)CSc1ccccc1)NC1CCS(=O)(=O)C1 (stereo not drawn) | i | -2 | -19 | 1 | -3
O=C(NNC(=O)c1ccc(S(=O)(=O)N2CCCC2)cc1)c1ccc(Br)cc1 | i | 0 | -7 | -1 | -1
O=C1/C(=C\c2cc(Cl)c(O)c(Cl)c2)SC(=S)N1Cc1ccccc1 | + | -133 | -119 | 12 | 146
O=C(CN1CCN(c2ccccc2F)CC1)NC(=O)NCc1ccccc1 | i | -3 | -11 | -6 | 2
COCCN1C(=O)/C(=C/c2ccc(N3CCCC3)cc2C)SC1=S | + | 8 | -263 | 2 | 138
COc1cccc(NC(=O)CN(C)C(=O)CNC(=O)c2ccc(Oc3ccccc3)cc2)c1 | i | 10 | -1 | -3 | -3
COCCCNC(=O)Cn1ccc(NC(=O)OCc2ccccc2)nc1=O | i | -13 | 5 | -1 | 8
COC(=O)C1CCCN1C(=O)C12CC3CC(CC(C3)C1)C2 (stereo not drawn) | i | -1 | 0 | -1 | 13
CCCCCCNCC(=O)N1CCC(Cc2ccccc2)CC1 | ? | -1 | -21 | 0 | 0
O=C(CN1C(=O)S/C(=C\c2ccccc2)C1=O)NNC(=O)c1ccccc1O | i | 23 | 3 | 13 | 2
CC(C)(C#CC(O)(c1ccccc1)c1ccccc1)N1CCCC1 | i | -8 | 8 | -9 | -8
Cc1cc(O)c2c(-c3ccccc3)cc(=O)oc2c1 | i | -4 | 24 | -5 | -1
CC1=C(c2ccccc2)C=NNCC1=O | i | -5 | -11 | 3 | 8
O=C(NCc1ccco1)C(c1ccco1)N(C(=O)Cn1nnc2ccccc21)c1ccc2c(c1)CCC2 (stereo not drawn) | i | 14 | -8 | -4 | 19*
N#CCC(=O)Nc1ccc(C(=O)OCC(=O)NNC(=O)c2cccs2)cc1 | i | -4 | 55* | -1 | -48
CCOCCCNc1nc2c(C)cccn2c(=O)c1/C=C1\SC(=S)N(C(C)CC)C1=O (stereo not drawn) | + | -123 | -77 | -1 | 134
CCc1ccc(S(=O)(=O)NCc2ccc(C(=O)NCCN(Cc3ccccc3)C(C)C)cc2)cc1 | i | 10 | . | -1 | 5
COc1ccc(-c2csc3ncnc(N4CCN(S(=O)(=O)c5ccc(C(C)=O)cc5)CC4)c23)cc1 | i | 44 | 16 | 22 | -14
CCN(CC)C(=O)C1=C(C)N(Cc2ccc(C(C)(C)C)cc2)C(=O)C(CC(=O)NC(c2ccccc2)c2ccccc2)C1 (stereo not drawn) | i | 14 | 0 | 8 | -4
SMILES | Myeloid diff MLP | FAS-TE inh | CRFBP-R2 block | NadD inh | CendR NRP1 mod
Cc1cc(SCC(=O)N2CCN(C(=O)c3ccco3)CC2)c(C)cc1Br | i | 10 | -9 | -3 | 22*
O=C(O)c1ccc(N=NNc2cccc([N+](=O)[O-])c2)cc1 | i | 0 | 4 | -3 | -11
CC(=O)Nc1cc(-c2cccc(C(=O)NCCN(C)C)c2)cn2c(-c3ccc(C(C)=O)cc3)cnc12 | i | -6 | . | 1 | 2
Cc1cccc2sc(NC(=O)c3cccc(S(=O)(=O)N4CCc5ccccc54)c3)nc12 | i | 42 | 0 | 13 | 0
O=C(CSc1ccsc1[N+](=O)[O-])N1CCN(c2ccccc2)CC1 | i | 19 | 27 | 5 | 15
Cc1cc(C)c(NC(=O)COC(=O)c2ccncc2)c(C)c1 | i | -6 | -14 | 5 | 2
CN([C@@H](Cc1ccc(OS(=O)(=O)c2cccc3cnccc23)cc1)C(=O)N1CCN(c2ccccc2)CC1)S(=O)(=O)c1cccc2cnccc12 | ? | 38 | -25 | 32* | -11
COC(=O)Cn1c(C)c(/C=C/c2cc[n+](C)cc2)c2ccccc21 | + | -18 | -6 | 16 | -181
Cc1c(C(=O)NCc2ccccc2C(F)(F)F)sc(=O)n1Cc1ccccc1C#N | i | 11 | . | -2 | -13
Cc1nnc(SCc2ccc(F)cc2)n1NC/C=C/c1ccccc1 | i | 10 | 1 | 6 | -1
O=C(CCn1cncn1)N1CCCC(N2CCN(c3ccc(F)cc3)CC2)C1 (stereo not drawn) | i | -4 | -5 | -4 | 25*
Cc1nc(SCC(=O)NCC2CCCO2)c2c3c(sc2n1)CCCC3 (stereo not drawn) | i | 1 | -7 | -6 | 30*
CC1COC(=C2C(=O)OCC2C)C1 (stereo not drawn) | ? | -11 | 47 | -3 | 4
C#CCn1cc(CNC[C@H]2O[C@@H](n3cnc4c(=O)[nH]c(N)nc43)[C@H](O)[C@@H]2O)c2ccccc21 | i | -6 | . | 0 | -7
O=C(NCc1cccc(F)c1)c1cccc2c1C(=O)c1ccc(N3CCC(Cc4ccccc4)CC3)cc1S2(=O)=O | + | -125 | -45 | 21 | 146
CC(/C=C(\NC(=O)c1ccccc1)C(=O)N=Nc1c(O)[nH]c2ccc(C)cc12)=C\c1ccccc1 | i | 39 | 14 | 39* | -9
COc1ccc(NC(=S)N2CCC(N(C)CCN3CCOCC3)CC2)cc1Cl | i | -9 | 52* | 0 | -7
Cc1ccc2c(c1)CCCN2CC(=O)Nc1cc(S(=O)(=O)N2CCCC2)ccc1Cl | + | -5 | 0 | 5 | -35
CC(C)N1CC(C(=O)Nc2ccc(Br)c(Cl)c2)CC1=O (stereo not drawn) | i | -2 | 60* | 0 | 8
CC(C)(C)c1ccc(CC(=O)N2CCC2(C)C(=O)NS(=O)(=O)c2ccc(Cl)cc2)cc1 (stereo not drawn) | i | 1 | . | 3 | 0
CCCCN1CC[C@H]2C=CC[C@@H](C(=O)Nc3ccccc3)[C@H]2C1=O | i | -7 | -2 | 2 | 32*
O=c1cnn(Cc2c(Cl)cccc2Cl)c2ccccc12 | + | -1 | -1 | -4 | 14
O=C(OCc1cn([C@@H]2C[C@H](c3ccc(Cl)cc3)N(C(=O)c3cccs3)C[C@H]2O)nn1)c1ccccc1 | i | 8 | -21 | 2 | -10
